Screens deposited in PubChem BioAssay by National Center for Advancing Translational Sciences (NCATS).
Shown are actives, neighbours in structure and some others; about 6.9% of the full set was active somewhere.
PLK1 PBD inh – blocks phosphopeptide binding to human PLK1 polo-box domain; P53350; actives 2.8% (n = 360,000); AID 720504; Plk1 PBD binding of FITC phosphopeptide, fluorescence polarization; Potency, µM, usual class: inhibitors; also: series mostly up to about 57 µM; nearly all actives have a fitted effect of over 65% in size
Target sequence (P53350 whole entry, looked up, the tested form may be a part): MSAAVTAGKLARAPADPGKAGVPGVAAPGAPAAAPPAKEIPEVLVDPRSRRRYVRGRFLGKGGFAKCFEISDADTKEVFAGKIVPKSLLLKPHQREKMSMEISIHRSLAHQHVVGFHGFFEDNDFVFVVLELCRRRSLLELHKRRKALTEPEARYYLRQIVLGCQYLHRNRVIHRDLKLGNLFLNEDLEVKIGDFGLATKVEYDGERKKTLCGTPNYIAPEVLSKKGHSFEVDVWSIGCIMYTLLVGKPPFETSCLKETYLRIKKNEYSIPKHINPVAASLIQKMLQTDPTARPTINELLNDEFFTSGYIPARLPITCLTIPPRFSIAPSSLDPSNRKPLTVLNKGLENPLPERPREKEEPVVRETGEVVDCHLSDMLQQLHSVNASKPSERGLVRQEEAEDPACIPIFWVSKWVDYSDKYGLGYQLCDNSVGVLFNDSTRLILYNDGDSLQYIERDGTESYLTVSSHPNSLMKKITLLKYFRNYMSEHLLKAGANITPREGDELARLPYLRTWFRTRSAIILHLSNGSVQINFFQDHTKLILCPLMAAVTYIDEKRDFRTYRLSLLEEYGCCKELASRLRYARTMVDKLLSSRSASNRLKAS
VDR inhibitor – vitamin D3 receptor (human) inhibition; VDR-SRC2-3 peptide fluorescence polarization, 2 h; Potency, µM, actives largely listed as inhibitors; actives 0.93% (n = 400,000)
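Reagent solutions, kept cold and dark, are dispensed first; compounds are then pinned in at 23 nl, plates briefly spun, and incubated 2 h at ambient temperature. Inhibition of VDR–SRC2-3 peptide binding is read by fluorescence polarization.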
JMJD2A Tudor – blocks the human JMJD2A Tudor domain; O75164; AlphaScreen JMJD2A-Tudor / H3K4me3 peptide binding; Potency, µM (titrated, usually from 114 µM), hits mostly inhibitors; AID 504339; actives 4.4% (n = 390,000); also: nearly all actives have a fitted effect of over 50% in size
L3MBTL1 inh – blocks human L3MBTL1; Q9Y468; AlphaScreen L3MBTL1–H3K9me1 peptide binding; Potency, µM (doses to about 57.1 µM), actives largely listed as inhibitors; actives 0.66% (n = 230,000); also: nearly all actives have a fitted effect of over 60% in size
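AlphaScreen proximity signal between nickel-chelate acceptor and streptavidin donor beads (final 10 ug/mL) reports binding of 50 nM L3MBTL1 to 75 nM biotin-H3 K9me1 peptide; complex incubated with compounds 30 min at room temperature; cefsulodin titration as control.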
BAZ2B block – inhibitors of human BAZ2B bromodomain; Potency, µM (highest dose often 114 µM), actives largely listed as inhibitors; AlphaScreen BAZ2B-H3K14Ac peptide displacement; AID 504333; actives 4.4% (n = 360,000); Q9UIF8; also: nearly all actives have a fitted effect of over 60% in size
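In this displacement format the biotinylated H3(5-23) peptide acetylated at Lys14 serves as ligand at 50 nM, with BAZ2B at 50 nM in PBS pH 7.4 containing 0.01% Tween-20. Donor and acceptor beads are 10 ug/mL final.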
HP1b binding inh – HP1-beta chromodomain-methylated histone interaction inhibition. P83916. AlphaScreen HP1-beta / biotin-H3K9me3 peptide binding. Potency, µM (highest dose often 114 µM), most hits filed as inhibitors. actives 0.56% (n = 390,000); also: nearly all actives have a fitted effect of over 70% in size
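Compound inhibition of the preformed complex between 50 nM HP1-beta and 50 nM biotinylated H3K9me3 peptide was read by AlphaScreen. Buffer was PBS pH 7.4 with 0.01% Tween-20. Incubations ran 30 min at room temperature, with 10 ug/mL donor/acceptor beads.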
Of the large screens only hits and unclear results are named; the others gave an inactive call; ! = a repeat was not active. Calls follow the shape of the dose curve; as a rule, active = well fitted curve in the direction sought with a large enough effect; inconclusive = small, poorly fitted or top-dose-only effect, or another doubt; inactive = no such curve, though single readings can be large; an effect the other way counts as inactive or inconclusive.

S=c1[nH]nc(-c2ccccn2)n1/N=C/c1ccco1	JMJD2A Tudor 7.08µM, L3MBTL1 inh 20µM, BAZ2B block 8.91µM
C=CCn1c(SCC(=O)c2ccccc2)nnc1-c1ccc2c(c1)OCO2	VDR inhibitor inconclusive, JMJD2A Tudor 35µM, BAZ2B block inconclusive (no result: L3MBTL1 inh)
COC(=O)CS(=O)(=O)c1nnc([C@H](Cc2ccccc2)NC(=O)OC(C)(C)C)o1	PLK1 PBD inh 11µM, VDR inhibitor inconclusive, JMJD2A Tudor 79µM
CCN(CC)C(=O)CSc1nc2sc3c(c2c(=O)n1CCCOC)CCC3	PLK1 PBD inh 24µM, VDR inhibitor inconclusive, JMJD2A Tudor inconclusive
Cc1ccc(C(=O)NCCCNC(=O)c2ccc(C)nc2)cc1	none (no result: L3MBTL1 inh)
CCN1C(=O)[C@H]2[C@H]3CN=C(SC)N3[C@@](Cc3ccccc3)(C(=O)OC)[C@H]2C1=O	none (no result: BAZ2B block)
O=C(CSc1nc2sc3c(c2c(=O)n1-c1ccccc1)CCCC3)N/N=C/c1ccc(C(=O)O)cc1	JMJD2A Tudor 79µM, HP1b binding inh 79µM (no result: L3MBTL1 inh)
COc1ccc(Br)cc1C1Nc2cccc3cccc(c23)N1	PLK1 PBD inh inconclusive, JMJD2A Tudor inconclusive, BAZ2B block 44.7µM
C=CCn1c(SCC(=O)NC2CCCCC2)nnc1-c1ccccn1	BAZ2B block 79µM (no result: L3MBTL1 inh)
COc1ccc(Nc2nccc(-c3cccc(N)c3)n2)cc1	BAZ2B block 56µM (no result: L3MBTL1 inh)
Cc1ccc(C(=O)NCCN2CCC(n3c(=O)[nH]c4ccccc43)CC2)cc1C	none (no result: VDR inhibitor, JMJD2A Tudor, L3MBTL1 inh, BAZ2B block, HP1b binding inh)
CC(=O)c1cccc(NC(=O)c2ccc(-c3ccccc3[N+](=O)[O-])o2)c1	JMJD2A Tudor inconclusive
COc1ccc(C2=CC3=C(Br)C(=O)C(C)(OC(=O)c4cccs4)C(=O)C3=CO2)cc1 (centres undefined)	PLK1 PBD inh 8.4µM, JMJD2A Tudor 28µM, HP1b binding inh inconclusive (no result: L3MBTL1 inh, BAZ2B block)
Cc1sc2ncnc(N3CCN(Cc4ccccc4)CC3)c2c1-c1ccccc1	JMJD2A Tudor inconclusive, BAZ2B block 31.6µM, HP1b binding inh inconclusive (no result: L3MBTL1 inh)
COc1ccc([C@@H]2CNC(=O)C2)cc1OC1CCCC1	none (no result: PLK1 PBD inh, JMJD2A Tudor, L3MBTL1 inh, BAZ2B block, HP1b binding inh)
CCOC(=O)N1CCN(C(=O)CCCCCn2c(=S)[nH]c3ccsc3c2=O)CC1	JMJD2A Tudor 79µM (no result: L3MBTL1 inh)
COc1ccc(-c2noc(-c3ccccc3-c3ccccc3)n2)cc1OC	none
COC(=O)CSc1nnc([C@H](Cc2ccccc2)NC(=O)OC(C)(C)C)o1	none
C=CCNC(=O)C(=O)N/N=C/c1ccco1	none
O=[N+]([O-])c1ccc(/C=N/Nc2ccnc3cc(Cl)ccc23)o1	JMJD2A Tudor 40µM, BAZ2B block 28µM, HP1b binding inh 32µM (no result: L3MBTL1 inh)
O=C(O)c1ccc(-c2ccccc2C(F)(F)F)o1	BAZ2B block inconclusive (no result: L3MBTL1 inh)
O=C(N/N=C/C=C/c1ccccc1)C(O)c1ccccc1 (centres undefined)	none (no result: L3MBTL1 inh, BAZ2B block)
CCOc1cccc(C(=O)Nc2ccc3c(c2)OCCO3)c1	BAZ2B block inconclusive
COC(=O)c1ccc(NC(=O)CCS(=O)(=O)c2ccc(Br)cc2)cc1	BAZ2B block 56.2µM! (no result: L3MBTL1 inh)
COc1ccc(-n2c(COc3ccc(Cl)cc3)nnc2SCc2ccc(C#N)cc2)cc1	none (no result: L3MBTL1 inh)
C[N+](C)(C)CCCNC(=O)c1ccc(/C=N/O)nc1	JMJD2A Tudor 4µM, BAZ2B block 20µM (no result: L3MBTL1 inh)
Cc1ccc(/C=N/n2c(-c3ccco3)n[nH]c2=S)cc1	PLK1 PBD inh inconclusive, JMJD2A Tudor 10µM, BAZ2B block inconclusive, HP1b binding inh 56.2µM
O=C(NCc1ccccc1)c1cc2sccc2n1Cc1ccc(Cl)cc1	none (no result: PLK1 PBD inh, L3MBTL1 inh)
CCCn1c(SCC(=O)NC2CCCCC2)nnc1-c1ccccn1	BAZ2B block inconclusive
COCCCn1c(-c2ccco2)nc2ccccc2c1=O	none
CCOC(=O)CSc1nc2c(sc(=S)n2-c2ccc(CC)cc2)c(=O)[nH]1	none (no result: L3MBTL1 inh)
CCOc1cc(-c2sc(Nc3ccccc3)n[n+]2C)ccc1OC	BAZ2B block inconclusive
CN(CCO)c1ccc(C=NNc2ccc([N+](=O)[O-])cc2S(=O)(=O)Nc2ccccc2C(=O)O)cc1	PLK1 PBD inh 21µM, VDR inhibitor 79µM, JMJD2A Tudor 45µM, L3MBTL1 inh inconclusive, HP1b binding inh 45µM (no result: BAZ2B block)
O=C(C[C@H]1C[C@H](C(=O)N2CCCCC2)[C@@]2(CCc3ccccc3)c3[nH]c4cc(-c5ccco5)ccc4c3CCN2C1=O)NCCN1CCOCC1	JMJD2A Tudor 39.8µM, HP1b binding inh 20µM (no result: BAZ2B block)
Cc1ccsc1CNC(=O)C1(C)CCN1C(=O)C(C)C (centres undefined)	none (no result: VDR inhibitor, JMJD2A Tudor, L3MBTL1 inh, BAZ2B block, HP1b binding inh)
O=C(O)c1ccc(COc2ccccc2C=C2C(=O)c3ccccc3C2=O)cc1	PLK1 PBD inh 0.47µM, VDR inhibitor inconclusive
CCOc1ccc(S(=O)(=O)N2CCC(C(=O)OC(C)C(=O)NC3CCCCC3C)CC2)cc1 (centres undefined)	none
Oc1ccccc1C1CC(c2cccs2)=NC(c2cccc(Br)c2)N1 (centres undefined)	VDR inhibitor 71µM (no result: L3MBTL1 inh)
CN(C)c1ccc(N=Nc2ccc3ncccc3c2)cc1	JMJD2A Tudor 3.2µM, HP1b binding inh inconclusive (no result: L3MBTL1 inh, BAZ2B block)
CCOC(=O)C(=Cc1ccc(-n2cncn2)cc1)C(=O)OCC	PLK1 PBD inh inconclusive, VDR inhibitor 16µM (no result: L3MBTL1 inh)
COC(=O)c1nn(-c2ccc(OC)cc2)c(=O)c2c(N)sc(C)c12	PLK1 PBD inh 24µM, VDR inhibitor inconclusive, JMJD2A Tudor inconclusive, BAZ2B block inconclusive, HP1b binding inh inconclusive
Cc1noc(NS(=O)(=O)c2ccc(NC(=O)c3cc(-c4ccccc4Cl)nc4ccccc34)cc2)c1C	PLK1 PBD inh 38µM, BAZ2B block inconclusive
C/C(=N\NC(=O)c1ccc(O)cc1)c1ccc2c(c1)Nc1ccccc1S2	JMJD2A Tudor 79µM, BAZ2B block 50µM
O=C(c1noc2c1CCCC2)N1CCC(CO)(Cc2ccccc2Cl)CC1	VDR inhibitor inconclusive
